The supplement of paper PMC10681739

Experiments:
ETS1 = target: T1, ETS1 (UniProt P14921); assay: ETS1 binding intensity (PBM fluorescence), ETS1 alone (arbitrary fluorescence units); higher = stronger binding; conditions: ETS1 concentration 1 nM; RUNX1 concentration 0 nM
T1 sequence: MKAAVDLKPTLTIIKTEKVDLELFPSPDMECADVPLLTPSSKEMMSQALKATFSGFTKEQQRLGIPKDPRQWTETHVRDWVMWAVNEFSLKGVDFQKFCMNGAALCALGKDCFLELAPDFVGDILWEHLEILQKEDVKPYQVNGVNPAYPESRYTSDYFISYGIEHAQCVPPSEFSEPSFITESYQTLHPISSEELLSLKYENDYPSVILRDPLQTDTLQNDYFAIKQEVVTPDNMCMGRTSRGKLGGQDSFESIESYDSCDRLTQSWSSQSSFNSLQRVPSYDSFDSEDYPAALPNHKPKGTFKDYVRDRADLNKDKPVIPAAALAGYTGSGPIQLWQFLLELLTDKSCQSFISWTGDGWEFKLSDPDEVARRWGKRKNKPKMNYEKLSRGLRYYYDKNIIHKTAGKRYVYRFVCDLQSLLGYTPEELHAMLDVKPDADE

RUNX1 [1] = target: RUNX1 (UniProt Q01196); assay: RUNX1 binding intensity (PBM fluorescence), RUNX1 alone (arbitrary fluorescence units); higher = stronger binding; conditions: RUNX1 concentration 2 nM; ETS1 concentration 0 nM
Chain of RUNX1 (Q01196 whole entry): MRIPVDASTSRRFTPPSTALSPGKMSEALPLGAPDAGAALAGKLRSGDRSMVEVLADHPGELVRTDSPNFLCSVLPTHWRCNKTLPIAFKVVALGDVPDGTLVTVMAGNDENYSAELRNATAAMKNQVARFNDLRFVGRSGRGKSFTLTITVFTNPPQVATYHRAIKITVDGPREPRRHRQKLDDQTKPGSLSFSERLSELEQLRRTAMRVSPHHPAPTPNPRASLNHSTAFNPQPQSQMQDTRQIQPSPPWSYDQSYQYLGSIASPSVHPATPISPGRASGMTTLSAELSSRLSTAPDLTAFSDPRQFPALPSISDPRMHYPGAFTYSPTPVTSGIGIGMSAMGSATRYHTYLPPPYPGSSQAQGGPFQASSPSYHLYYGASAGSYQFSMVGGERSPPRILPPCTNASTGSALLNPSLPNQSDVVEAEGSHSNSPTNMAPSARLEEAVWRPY
Description: (§1)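 Cooperative gcPBM on 36-bp genomic probes with neighbouring ETS1 and RUNX1 sites. Recombinant human RUNX1 (2 nM) was incubated alone or with ETS1 (25 nM) and detected with anti-RUNX1 antibody plus Alexa488 secondary. Values are medians over 4 replicate spots; the RUNX1+ETS1 data were normalised to the RUNX1-only data. The probes sit in constant array flanks that are not printed.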

RUNX1 [2] = target: RUNX1 (UniProt Q01196); assay: RUNX1 binding intensity (PBM fluorescence) in presence of ETS1, normalised to RUNX1-only experiment (arbitrary fluorescence units); higher = stronger binding; conditions: RUNX1 concentration 2 nM; ETS1 concentration 25 nM
Description: as §1
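Wherever RUNX1 binding intensity (PBM fluorescence) in presence of ETS1, normalised to RUNX1-only experiment is given: Full-length recombinant human ETS1 or RUNX1 bound to double-stranded 36-bp genomic probes on microarrays, detected by protein-specific primary antibody and Alexa488 secondary, spot fluorescence as median of four replicate spots.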
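Wherever RUNX1 binding intensity (PBM fluorescence), RUNX1 alone is given: Full-length recombinant human RUNX1 bound to double-stranded 36-bp genomic probes on a high-density microarray, scored as Alexa488 fluorescence per spot via anti-RUNX1 antibody, median of four replicate spots.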

Row | Sequence | ETS1 binding intensity (ETS1) | RUNX1 binding intensity (RUNX1 [1]) | RUNX1 binding intensity (RUNX1 [2])
1 | TTCTGTAGCTTAGGATGTGGGTTTCTTTGTTTCTGA | 452 | 926 | 1030
2 | AAAGACAGGATGTGGGGGAGTGAGCCACAAGGGCCC | 1160 | 752 | 2080
3 | CCAGAGCACATCCTACACGCACCACAACCTGAAAAC | 453 | 1250 | 1470
4 | TGAGCACAGTATTTCCTGTGGTTTCTATTGCATTTC | 1010 | 1090 | 3540
5 | GACAATGAGCGCACAGGATGTGGTTTGGCGGCAGGG | 6680 | 854 | 3690
6 | CCCATTTCCTGCTCTCCAGAGTTAACCACTGAAGTC | 815 | 1440 | 3490
7 | GTGGTCGGGAGGGGAAGTGAGGCGGTTACCTCGGCG | 684 | 790 | 925
8 | GTTAGCGTGATCGGAGGATGTGGTTTTCCTCCCTCT | 1440 | 942 | 1930
9 | CGCCGAACTTCCGGCAGTAAATTCCGTGGTTTCCCT | 2800 | 911 | 2400
10 | TGAGCCTTGGAAGGAAATGATTCACCACAATACTGT | 741 | 831 | 867
11 | CAAGGCACCAACGGATGTGGTATCTGGTGAGGGCTT | 2150 | 846 | 2430
12 | GAAGAGAAAGGAAACGGCTCGCGGTTTCTGGGGTTC | 822 | 738 | 1280
13 | GGAAAAGGAAGTGGCTTTGACTTGCGGGCAGGGAGA | 1020 | 733 | 2560
14 | GAGGGGGAGGTTTCCGGGGCCTGTGGTTACTACACT | 438 | 943 | 1910
15 | TGCAGCTATGGCCGGAAGCCTGTGGGTGTGGGAGGA | 4180 | 726 | 906
